An excerpt weighted towards active compounds, which were near 1.8% of everything screened.
Tb PFK inh: qHTS Assay to Find Inhibitors of T. brucei phosphofructokinase | ATP-dependent 6-phosphofructokinase (Trypanosoma brucei brucei), O15648 | T. brucei PFK, ADP-Glo luminescence | Potency, µM (highest dose often 57.5 µM), inactives show at the highest dose activity, negative = inhibition, actives largely listed as inhibitors | 0.17% of 330,000 active | AID 485367, 2010;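 further: 0% = uninhibited 1x PFK enzyme wells and -100% = no-enzyme wells; nearly all actives have a fitted effect of over 60% in size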
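In TEA buffer at pH 8.0 with 5 mM MgCl2, enzyme (1.25 nM) converted F6P (0.5 mM) and ATP (0.1 mM) for 45 min at room temperature. ADP product was read by luciferase luminescence.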
GLP1R inv ag: qHTS of GLP-1 Receptor Inverse Agonists (Inhibition Mode); Glucagon-like peptide 1 receptor (Homo sapiens), P43220; HEK293 GLP-1R CRE-luciferase, luminescence, 24 h; GLP-1R form is constitutively active; Potency, µM (titrated, usually from 38.3 µM), inactives show at the highest dose activity change, negative = inhibition, most hits filed as inhibitors; 1.6% of 410,000 active; AID 624417, 2012; further: on the % scale 0 is the no-effect control and ±100 the full control effect; nearly all actives have a fitted effect of over 55% in size
Target sequence (P43220 whole entry, looked up): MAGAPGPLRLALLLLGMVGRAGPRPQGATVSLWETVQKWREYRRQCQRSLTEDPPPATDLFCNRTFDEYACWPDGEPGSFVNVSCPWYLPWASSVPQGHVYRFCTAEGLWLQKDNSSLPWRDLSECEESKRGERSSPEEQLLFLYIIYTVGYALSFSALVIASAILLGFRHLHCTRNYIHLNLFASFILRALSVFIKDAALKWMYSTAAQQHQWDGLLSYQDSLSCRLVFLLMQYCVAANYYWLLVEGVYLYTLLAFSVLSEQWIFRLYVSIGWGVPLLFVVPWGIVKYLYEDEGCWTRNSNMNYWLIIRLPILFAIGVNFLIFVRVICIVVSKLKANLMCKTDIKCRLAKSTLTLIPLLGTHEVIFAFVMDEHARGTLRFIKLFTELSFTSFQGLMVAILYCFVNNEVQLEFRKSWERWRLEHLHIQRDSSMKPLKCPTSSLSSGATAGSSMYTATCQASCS
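Stable HEK293 clone (constitutively active GLP-1R + cAMP-response luciferase); 200 cells/uL plated, 12 h pre-culture, compound 24 hr, 37 deg C/5% CO2; detection reagent 12 min RT; luminescence.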
HEK293 tox: qHTS of GLP-1 Receptor Inverse Agonists: Cytotox Screen | HEK293 cAMP-luciferase reporter cells, luminescence, 24 h | 0.13% of 410,000 active | Potency, µM (top dose mostly 38.3 µM), for inactives: at the top dose activity change, negative = inhibition, usual class: inhibitors;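 further: loss of luciferase light is scored as toxicity; on the % scale 0 is the no-effect control and ±100 the full control effect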
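Luminescence readout: signal drop marks cytotoxicity. Plated cells grew 12 h at 37 °C, 5% CO2, received 23 nL compound for 24 h, then got luciferase reagent, read after 12 min at RT.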
Tb PGK inh: qHTS Assay to Find Inhibitors of Phosphoglycerate Kinase | Potency, µM (series often up to 57.5 µM), for the others: at the highest dose activity change, negative = inhibition, usual class: inhibitors | PGK/GAPDH coupled, Kinase-Glo luminescence, 60 min | 0.043% of 380,000 active | Phosphoglycerate kinase, glycosomal (Trypanosoma brucei brucei), P07378 | AID 602233, 2012; further: on the % scale 0 is the no-effect control and ±100 the full control effect; nearly all actives have a fitted effect of over 60% in size
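Recombinant glycosomal PGK reaction used 1,3-bisphosphoglycerate generated in-well by GAPDH (100nM final) in 100mM TEA pH 7.6, 5mM MgCl2, 0.01% Tween-20. After 60 minutes at room temperature, ATP was read by Kinase-Glo Plus luminescence end-point.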
Pin1 inh: qHTS Assay to Find Inhibitors of Pin1. 0.009% of 390,000 active. Peptidyl-prolyl cis-trans isomerase NIMA-interacting 1 (Homo sapiens), Q13526. Pin1 FP peptide displacement, HiFluor488, 10 min. Potency, µM (series often up to 115 µM), for the others: at the top dose activity, negative = inhibition, usual class: inhibitors; active means well fitted inhibition curve with a large enough effect in the polarisation, with a control signal flat, not every such curve was filed as active; inconclusive means small, poorly fitted or top-dose-only effect, or effect the other way, or a change in a side signal; inactive means no such curve, though single readings can be large or run the other way; the % refers to the polarisation; further: on the % scale 0 is the no-effect control and ±100 the full control effect
Target sequence (Q13526 whole entry, looked up): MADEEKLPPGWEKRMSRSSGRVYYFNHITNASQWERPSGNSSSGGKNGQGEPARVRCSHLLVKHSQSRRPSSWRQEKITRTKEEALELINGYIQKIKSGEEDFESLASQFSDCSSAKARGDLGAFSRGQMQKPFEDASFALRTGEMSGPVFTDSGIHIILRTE
GLP-1R agonist: qHTS of GLP-1 Receptor Agonists; Glucagon-like peptide 1 receptor (Homo sapiens), P43220; HEK293 GLP-1R CRE-luciferase, luminescence, 4-6 h; cells express a hypersensitive GLP-1R form; Potency, µM (doses to about 45.6 µM), without a hit: at the top dose activation, usual class: activators; 0.007% of 380,000 active; AID 624172, 2012; further: % of control where 0% means no effect
An asterisk follows results filed as active; i = inactive; ? = inconclusive; · = not tested or not shown; [ ] = another dose, or the depositor's remark. Unless noted, the call rests on the fitted dose curve; in most records, active means well fitted curve in the direction sought with a large enough effect; inconclusive means small, poorly fitted or top-dose-only effect, or another doubt; inactive means no such curve, though single readings can be large; an effect the other way counts as inactive or inconclusive. Potency means the concentration at half of the fitted maximal effect.

SMILES | Tb PFK inh | GLP1R inv ag | HEK293 tox | Tb PGK inh | Pin1 inh | GLP-1R agonist
COc1ccc(N2CCN(c3ncnc4scc(-c5ccc(F)cc5)c34)CC2)cc1 | 0% | ? | -11% | -3% | 20% | 1%
CCOc1ccc(NC(=O)CSc2oc(-c3ccc(C)cc3)nc2S(=O)(=O)c2ccc(C)cc2)cc1 | · | 13% | -3% | -6% | 3% | ·
Cc1ccc(S(=O)(=O)N2CCCCC2)cc1NC(=O)Cn1ncc(Cl)c(Cl)c1=O | -8% | 10µM* | ? | -19% | ? | -14%
O=C(N1CCN=C1SCc1cccnc1)C12CC3CC(CC(C3)C1)C2 | 9% | 3.5µM* | 3% | 6% | 1% | -10%
C[C@H]1CN([C@@H](C)CO)C(=O)Cc2cc(NC(=O)CCC(F)(F)F)ccc2O[C@H]1CN(C)Cc1ccc(-c2ccccc2)cc1 | -2% | 4.5µM* | 2% | 2% | -1% | -1%
Cc1cccc(C2c3[nH]c4ccccc4c3CCN2C(=O)c2noc3c2CCCC3)n1 (stereo not given) | 6% | 7.1µM* | -9% | -5% | 14% | 17%
CCc1cc(C(=O)N/N=C/c2ccc(O)cc2)c2ccccc2n1 | 0% | -2% | -4% | 6% | 54% | 16%
Cc1cc(Nc2cccc(Cl)c2)nc(NCc2ccccc2)n1 | 0% | 10µM* | -11% | 5% | ? | 17%
CCOc1ccc(CCNC(=O)CN2C(=O)COc3ccc(S(=O)(=O)N4CCC(C)CC4)cc32)cc1 | · | 2% | 1% | 3% | -7% | -5%
CC(C)=C1C(=O)NN(c2cccc(Cl)c2)C1=O | -1% | 10µM* | -7% | i | -6% | 0%
O=C(NCc1nnc(-c2nc3ccccc3[nH]2)o1)C1CCCCC1 | · | · | · | · | -3% | ·
C=C1[C@H](C)CN(S(=O)(=O)C(C)(C)C)[C@H]1CCO | · | 1% | 2% | -4% | -2% | 8%
COc1ccc(C(=O)/C(=C/O)N=Nc2ccc(F)cc2)cc1 | -4% | 10µM* | ? | -4% | -1% | 8%
C/C(=N\NC(N)=S)c1ccc2c(c1)OCCO2 | -1% | ? | -101% | 1% | 3% | 16%
COc1ccc(/C=C/c2onc(C)c2S(=O)(=O)N2CCC(C(=O)N3CCCCCC3)CC2)cc1 | 0% | 5µM* | 18% | i | 9% | 2%
COc1cccc(NC(=S)NC2CC(C)CC(C)(C)C2)c1 (stereo not given) | · | 8.9µM* | ? | -8% | · | 0%
CCOc1ccc(-n2cc(-c3ccccc3)c3c(NCc4ccccc4)ncnc32)cc1 | · | ? | 3% | -2% | -2% | ·
CCOCCc1nn2c(=O)cc(COC(=O)c3ccc4c(c3)OCO4)nc2s1 | · | 9% | 3% | -8% | 5% | ·
O=C(NCc1ccccc1)C(c1ccccc1)N(Cc1ccc2c(c1)OCO2)C(=O)Cc1cccs1 (stereo not given) | 0% | 7.9µM* | -26% | -10% | 35% | -6%
Cn1ncc(Br)c1C(=O)N1CCCC1 | -14% | 11% | -4% | 8% | -3% | 0%
COCC1=C(C(=O)OC(C)OC(=O)OC(C)C)N2C(=O)C(NC(=O)/C(=N/OC)c3csc(N)n3)[C@H]2SC1 (stereo not given in full) | · | · | · | · | · | -2%
Cc1ccc2ncnc(NCc3ccco3)c2c1 | · | · | · | · | 0% | ·
Clc1ccc(C(c2ccccc2)c2c[nH]c3ccccc23)s1 (stereo not given) | · | ? | -17% | 1% | -10% | -7%
Cc1cccc(C(=O)NNC2=C(C(=O)C(F)(F)F)CCC2)c1O | 1% | 2.8µM* | ? | -1% | -1% | -10%
Cc1ccc(Cn2c(C(C)Nc3nc(-c4ccc(F)cc4)cs3)nc3cc(C(F)(F)F)ccc32)cc1 (stereo not given) | · | 10µM* | -14% | -10% | 15% | 0%
SMILES | Tb PFK inh | GLP1R inv ag | HEK293 tox | Tb PGK inh | Pin1 inh | GLP-1R agonist
Oc1[nH]c2c(Cl)cc(Cl)cc2c1N=NC(=S)NCC1CCCO1 (stereo not given) | 1% | ? | 4µM* | -3% | 1% | 11%
COc1cccc(OCCn2ccnc2)c1 | ? | -3% | 5% | -3% | -5% | -11%
COc1ccccc1CCNC(=O)c1ccc(-c2nc(CSc3ccc(C)cc3)c(C)o2)cc1 | · | 10µM* | 11% | -4% | 1% | ·
Cc1c(C(=O)Nc2ccccc2F)sc2ncnc(N(C)C3CCCCC3)c12 | · | -13% | 1% | · | ? | ·
CCNC(=S)N/N=C/c1cc(C)n(-c2ccc(Cl)cc2)c1C | -3% | -8%[7.66 µM] | 17%[7.66 µM] | -2% | 2% | 0%
Clc1ccccc1CN1CCc2nc(N3CCN(c4ncccn4)CC3)ncc2C1 | · | ? | -1% | i | 13% | ·
O=C(CCN1CCN(c2ccccc2)CC1)Nc1cccc(Br)c1 | -12% | 11µM* | 14% | -7% | -1% | 0%
CCOC(=O)c1cnc(-n2nc(C)cc2C)nc1Nc1ccc(OC)cc1 | -6% | -6% | ? | -10% | -6% | -4%
CC(=O)O[C@@H]1C(=O)O[C@H]2[C@@H]1OC(=O)[C@@H]2OC(C)=O | · | · | · | · | · | -1%
Cc1cc(C)c(NC(=O)CN2C(=O)CCn3nc(-c4cccn4C)cc32)c(C)c1 | · | 13% | -5% | 5% | 0% | ·
Cc1cccnc1CN1CCN(Cc2nc(C(c3ccccc3)c3ccccc3)no2)CC1 | -1% | 5µM* | 10% | -6% | 8% | 1%
Cc1sc(NC(=O)c2ccco2)c(CN2CCCCC2)c1C | 3% | 6.3µM* | 3% | -10% | -8% | 0%
CC(C)N(C(C)C)S(=O)(=O)c1ccc(N2CCc3ccccc3C2)nc1 | 3% | 7.9µM* | 0% | i | 6% | 18%
COc1ccc2c(c1)CC(NC(=O)Nc1cc(Cl)ccc1OC)CO2 (stereo not given) | · | ? | 4% | -2% | -1% | ·
O=S1(=O)N=C(Oc2ccccc2Cl)c2ccccc21 | · | · | · | · | -5%[163 µM] | ·
CCC(/C=C1\Sc2ccc(OC)cc2N1CCO)=C\c1sc2ccc(OC)cc2[n+]1CCO | ? | 10µM* | -18% | ? | ? | 3%
Cc1ccc(S(=O)(=O)N2CCCCC2)cc1NC(=O)CSCC(=O)O | 4% | 10% | 17% | -2% | 4% | -1%

Screening data as filed in PubChem BioAssay.
